Data: ChEMBL document CHEMBL1961873, “Compounds: GSK PKIS; Assays: Nanosyn kinase panel” (2012)

Legend:
[1] = molecular target: Casein kinase I isoform gamma-2 (Homo sapiens) (UniProt P78368); conditions: at 1 µM
[2] = molecular target: Casein kinase I isoform gamma-3 (Homo sapiens) (UniProt Q9Y6M4); conditions: at 0.1 µM
[3] = molecular target: Casein kinase I isoform gamma-3 (Homo sapiens) (UniProt Q9Y6M4); conditions: at 1 µM
[4] = molecular target: Cyclin-dependent kinase 1 (Homo sapiens) (UniProt P06493); conditions: at 0.1 µM
Chain of Cyclin-dependent kinase 1 (Homo sapiens) (P06493 whole entry, looked up): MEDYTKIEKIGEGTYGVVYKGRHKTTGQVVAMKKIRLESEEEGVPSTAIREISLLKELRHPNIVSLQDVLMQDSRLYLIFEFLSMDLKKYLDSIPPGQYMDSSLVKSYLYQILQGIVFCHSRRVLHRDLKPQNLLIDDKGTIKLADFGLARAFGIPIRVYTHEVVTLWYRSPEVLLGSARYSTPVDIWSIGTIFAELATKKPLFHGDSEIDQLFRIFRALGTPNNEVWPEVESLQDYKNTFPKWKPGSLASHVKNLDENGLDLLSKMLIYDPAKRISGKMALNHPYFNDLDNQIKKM

[5] = molecular target: Cyclin-dependent kinase 1 (Homo sapiens) (UniProt P06493); conditions: at 1 µM
[6] = molecular target: Cyclin-dependent kinase 2 (Homo sapiens) (UniProt P24941); conditions: at 0.1 µM
[7] = molecular target: Cyclin-dependent kinase 2 (Homo sapiens) (UniProt P24941); conditions: at 1 µM
[8] = molecular target: Cyclin-dependent kinase 2 (Homo sapiens) (UniProt P24941); conditions: at 0.1 µM; remark: listed apart in the source
[9] = molecular target: Cyclin-dependent kinase 2 (Homo sapiens) (UniProt P24941); conditions: at 1 µM; remark: listed apart in the source
[10] = molecular target: T1, CDK3/Cyclin E (Homo sapiens) (UniProt P24864+Q00526); conditions: at 0.1 µM
T1 sequence (P24864 whole entry, looked up): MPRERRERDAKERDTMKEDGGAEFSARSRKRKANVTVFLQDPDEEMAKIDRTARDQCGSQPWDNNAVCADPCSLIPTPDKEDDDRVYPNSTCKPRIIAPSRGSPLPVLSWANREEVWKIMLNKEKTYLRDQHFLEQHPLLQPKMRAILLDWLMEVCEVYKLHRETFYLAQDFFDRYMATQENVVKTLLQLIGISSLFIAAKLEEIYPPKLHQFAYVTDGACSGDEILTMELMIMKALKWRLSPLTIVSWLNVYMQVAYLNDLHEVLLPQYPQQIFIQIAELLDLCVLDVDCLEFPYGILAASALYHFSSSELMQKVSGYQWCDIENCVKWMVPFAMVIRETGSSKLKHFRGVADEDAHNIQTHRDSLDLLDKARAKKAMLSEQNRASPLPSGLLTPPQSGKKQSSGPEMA
T1 sequence (Q00526 whole entry, looked up): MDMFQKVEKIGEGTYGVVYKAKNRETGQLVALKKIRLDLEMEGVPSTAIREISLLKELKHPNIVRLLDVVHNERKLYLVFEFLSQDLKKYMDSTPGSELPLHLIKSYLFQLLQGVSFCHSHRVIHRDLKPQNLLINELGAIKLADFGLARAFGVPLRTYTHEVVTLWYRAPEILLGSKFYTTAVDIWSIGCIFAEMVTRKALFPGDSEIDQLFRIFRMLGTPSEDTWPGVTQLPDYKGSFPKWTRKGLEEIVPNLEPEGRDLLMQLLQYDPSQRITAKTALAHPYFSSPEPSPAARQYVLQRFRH

[11] = molecular target: T1, CDK3/Cyclin E (Homo sapiens); conditions: at 1 µM
[12] = molecular target: Cyclin-dependent kinase 4 (Homo sapiens) (UniProt P11802); conditions: at 0.1 µM
Chain of Cyclin-dependent kinase 4 (Homo sapiens) (P11802 whole entry): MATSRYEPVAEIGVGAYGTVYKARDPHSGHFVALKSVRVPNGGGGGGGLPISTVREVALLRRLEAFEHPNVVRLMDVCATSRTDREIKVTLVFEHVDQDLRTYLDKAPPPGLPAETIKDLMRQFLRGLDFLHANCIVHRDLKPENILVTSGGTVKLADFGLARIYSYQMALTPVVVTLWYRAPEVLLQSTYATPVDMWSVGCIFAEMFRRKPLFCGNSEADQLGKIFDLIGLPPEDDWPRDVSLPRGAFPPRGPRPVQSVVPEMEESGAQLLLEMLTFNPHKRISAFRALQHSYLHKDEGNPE

[13] = molecular target: Cyclin-dependent kinase 4 (Homo sapiens) (UniProt P11802); conditions: at 1 µM
[14] = molecular target: Cyclin-dependent kinase 5 (Homo sapiens) (UniProt Q00535); conditions: at 0.1 µM
Chain of Cyclin-dependent kinase 5 (Homo sapiens) (Q00535 whole entry, looked up): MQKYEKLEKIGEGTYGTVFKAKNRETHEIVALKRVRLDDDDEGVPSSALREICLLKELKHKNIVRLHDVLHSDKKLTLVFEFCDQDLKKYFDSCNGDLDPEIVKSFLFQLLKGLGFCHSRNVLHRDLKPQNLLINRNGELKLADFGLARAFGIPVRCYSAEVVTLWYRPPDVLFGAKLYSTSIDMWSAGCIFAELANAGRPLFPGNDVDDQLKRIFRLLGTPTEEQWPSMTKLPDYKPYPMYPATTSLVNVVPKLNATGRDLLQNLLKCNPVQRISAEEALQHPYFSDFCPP

[15] = molecular target: Cyclin-dependent kinase 5 (Homo sapiens) (UniProt Q00535); conditions: at 1 µM
[16] = molecular target: Cyclin-dependent kinase 6 (Homo sapiens) (UniProt Q00534); conditions: at 0.1 µM
Chain of Cyclin-dependent kinase 6 (Homo sapiens) (Q00534 whole entry): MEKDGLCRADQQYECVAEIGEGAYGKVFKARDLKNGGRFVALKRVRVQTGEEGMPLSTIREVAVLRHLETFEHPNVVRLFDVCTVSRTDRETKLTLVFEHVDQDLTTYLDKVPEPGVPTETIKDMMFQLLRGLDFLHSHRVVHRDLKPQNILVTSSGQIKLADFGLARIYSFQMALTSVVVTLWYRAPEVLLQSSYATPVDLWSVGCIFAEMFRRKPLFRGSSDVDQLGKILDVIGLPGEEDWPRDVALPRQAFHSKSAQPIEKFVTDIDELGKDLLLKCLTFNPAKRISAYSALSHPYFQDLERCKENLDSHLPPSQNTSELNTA

[17] = molecular target: Cyclin-dependent kinase 6 (Homo sapiens) (UniProt Q00534); conditions: at 1 µM
[18] = molecular target: Dual specificity protein kinase CLK2 (Homo sapiens) (UniProt P49760); conditions: at 0.1 µM
Chain of Dual specificity protein kinase CLK2 (Homo sapiens) (P49760 whole entry, looked up): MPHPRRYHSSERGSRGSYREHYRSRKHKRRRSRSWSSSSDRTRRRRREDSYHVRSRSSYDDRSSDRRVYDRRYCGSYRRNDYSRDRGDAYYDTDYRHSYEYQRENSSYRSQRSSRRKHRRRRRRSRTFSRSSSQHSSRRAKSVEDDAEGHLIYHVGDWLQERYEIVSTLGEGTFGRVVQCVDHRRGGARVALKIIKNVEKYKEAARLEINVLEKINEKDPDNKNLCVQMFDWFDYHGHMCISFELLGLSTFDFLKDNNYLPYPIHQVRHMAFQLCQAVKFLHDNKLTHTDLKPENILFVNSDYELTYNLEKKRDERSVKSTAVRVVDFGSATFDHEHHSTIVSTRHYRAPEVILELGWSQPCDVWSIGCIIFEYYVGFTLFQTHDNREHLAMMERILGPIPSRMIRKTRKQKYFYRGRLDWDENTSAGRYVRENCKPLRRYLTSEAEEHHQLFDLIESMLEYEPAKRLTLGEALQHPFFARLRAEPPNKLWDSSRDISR

[19] = molecular target: Dual specificity protein kinase CLK2 (Homo sapiens) (UniProt P49760); conditions: at 1 µM
[20] = molecular target: Dual specificity protein kinase CLK3 (Homo sapiens) (UniProt P49761); conditions: at 0.1 µM
Chain of Dual specificity protein kinase CLK3 (Homo sapiens) (P49761 whole entry, looked up): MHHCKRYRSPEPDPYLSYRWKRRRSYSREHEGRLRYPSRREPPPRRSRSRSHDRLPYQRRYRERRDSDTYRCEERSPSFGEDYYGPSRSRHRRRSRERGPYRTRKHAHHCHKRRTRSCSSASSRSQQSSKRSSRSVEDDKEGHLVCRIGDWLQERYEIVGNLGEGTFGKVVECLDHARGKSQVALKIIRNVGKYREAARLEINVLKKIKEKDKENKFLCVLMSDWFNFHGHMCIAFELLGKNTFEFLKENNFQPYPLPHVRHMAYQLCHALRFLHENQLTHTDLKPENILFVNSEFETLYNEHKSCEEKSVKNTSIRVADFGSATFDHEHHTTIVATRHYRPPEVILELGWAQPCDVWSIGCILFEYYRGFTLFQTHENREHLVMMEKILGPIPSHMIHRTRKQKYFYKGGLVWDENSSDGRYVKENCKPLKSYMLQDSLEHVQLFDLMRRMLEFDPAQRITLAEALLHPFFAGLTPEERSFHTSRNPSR

Chain of Casein kinase I isoform gamma-3 (Homo sapiens) (Q9Y6M4 whole entry, looked up, canonical isoform): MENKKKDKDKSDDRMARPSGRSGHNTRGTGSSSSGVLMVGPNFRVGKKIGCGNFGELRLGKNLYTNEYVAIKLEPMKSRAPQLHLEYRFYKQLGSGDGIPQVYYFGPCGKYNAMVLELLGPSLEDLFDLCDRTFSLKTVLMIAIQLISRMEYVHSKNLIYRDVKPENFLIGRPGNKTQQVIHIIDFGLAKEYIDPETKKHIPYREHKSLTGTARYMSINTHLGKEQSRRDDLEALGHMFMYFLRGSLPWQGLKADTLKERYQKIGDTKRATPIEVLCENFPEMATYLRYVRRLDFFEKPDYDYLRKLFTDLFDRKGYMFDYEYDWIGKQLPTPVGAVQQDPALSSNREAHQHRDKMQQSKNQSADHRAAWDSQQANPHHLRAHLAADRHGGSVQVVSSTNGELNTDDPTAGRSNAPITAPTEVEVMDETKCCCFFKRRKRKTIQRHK
Chain of Casein kinase I isoform gamma-2 (Homo sapiens) (P78368 whole entry, looked up, canonical isoform): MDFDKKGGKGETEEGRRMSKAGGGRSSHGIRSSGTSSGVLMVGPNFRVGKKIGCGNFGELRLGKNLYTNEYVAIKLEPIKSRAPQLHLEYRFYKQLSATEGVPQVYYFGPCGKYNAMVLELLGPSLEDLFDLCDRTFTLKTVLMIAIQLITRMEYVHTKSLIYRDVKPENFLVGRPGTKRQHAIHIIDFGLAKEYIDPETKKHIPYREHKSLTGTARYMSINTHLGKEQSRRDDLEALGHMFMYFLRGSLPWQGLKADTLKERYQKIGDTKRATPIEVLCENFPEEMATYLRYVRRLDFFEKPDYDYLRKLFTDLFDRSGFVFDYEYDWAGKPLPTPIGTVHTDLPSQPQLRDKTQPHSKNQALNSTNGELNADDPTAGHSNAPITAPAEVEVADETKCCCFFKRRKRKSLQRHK

| SMILES | inhibition [1] [%] | inhibition [2] [%] | inhibition [3] [%] | inhibition [4] [%] | inhibition [5] [%] | inhibition [6] [%] | inhibition [7] [%] | inhibition [8] [%] | inhibition [9] [%] | inhibition [10] [%] | inhibition [11] [%] | inhibition [12] [%] | inhibition [13] [%] | inhibition [14] [%] | inhibition [15] [%] | inhibition [16] [%] | inhibition [17] [%] | inhibition [18] [%] | inhibition [19] [%] | inhibition [20] [%] |
| --- | --- | --- | --- | --- | --- | --- | --- | --- | --- | --- | --- | --- | --- | --- | --- | --- | --- | --- | --- | --- |
| CN(C)CCOc1ccc(-c2nc(-c3ccncc3)c(-c3ccc4c(c3)CC/C4=N\O)[nH]2)cc1 | 4.12 | 3.08 | 3.59 | 1.59 | 5.87 | 1.86 | 11.1 | 6.01 | 7.95 | 3.78 | -2.98 | 2.94 | 6.21 | 2.41 | 5.88 | 7.36 | 9.02 | -1.13 | 2.18 | 1.97 |
| O=C(O[C@H]1CN[C@H](C#Cc2cc3ncnc(Nc4ccc(Cc5ccccc5)cc4)c3s2)C1)N1CCOCC1 | 2.93 | 2.83 | 0.75 | 0.31 | 1.96 | 0.69 | 0.19 | 1.15 | 1.72 | -2.04 | -1.05 | 0.77 | 1.9 | 0.05 | 1.12 | -3.24 | -1.41 | 0.36 | -0.46 | 0.27 |
| COc1ccc2[nH]c3c4[nH]c5ccc(OC)cc5c4c4c(c3c2c1)C(=O)NC4=O | 3.1 | 4.06 | 5 | 0.17 | 3.22 | 1.85 | 3 | 3.64 | 4.91 | 2.31 | 6.02 | 2.56 | 7.55 | 1.11 | 2.57 | 2.91 | 3.6 | 5.12 | 20.3 | 2.17 |
| Fc1ccc(-c2nn3ncccc3c2-c2ccnc(Nc3ccc4c(c3)OCCO4)n2)cc1 | 61.6 | 23.9 | 76.1 | 0.14 | 0.65 | 1.25 | 3.7 | 2.71 | 2.76 | 3.59 | -2.65 | 1.89 | 1.86 | 0.45 | 0.21 | -2.15 | 2.72 | 1.15 | 1.21 | 1.15 |
| COC(=O)Nc1nc2ccc(S(=O)(=O)c3ccc(NC(=O)Nc4cc(C(F)(F)F)ccc4F)cc3)cc2[nH]1 | 2.81 | 2.17 | 2.25 | 0.69 | 2.29 | 1.37 | 4.57 | 3.44 | 3.85 | 3.5 | -2.43 | 2.72 | 4.04 | 1.61 | 2.38 | 0.21 | 2.9 | 0.38 | 1.96 | 0.87 |
| CCOc1ccc2c(-c3ccnc(Nc4cccc(C(F)(F)F)c4)n3)cnn2n1 | 3.07 | 1.18 | 1.86 | 0.34 | 6.63 | 1.78 | 8.89 | 3.35 | 14.1 | 2.12 | 1.6 | 1.35 | 2.43 | 0.66 | 3.67 | -0.78 | 1.85 | 24.2 | 94.3 | 0.68 |
| O=C(Nc1n[nH]c2cc(-c3ccc(F)cc3)ccc12)C1CC1 | 3.16 | 1.93 | 3.02 | 0.08 | 4.52 | -0.94 | 5.81 | 2.56 | 6.81 | 2.18 | 2.42 | 2.64 | 6.92 | 0.56 | 3.03 | -1.47 | 24.6 | 0.75 | 0.48 | 1.11 |
| CC(C)(CO)CNC(=O)c1ccc2c(c1)/C(=N/Nc1ccc(S(N)(=O)=O)cc1)C(=O)N2 | 3.6 | 1.31 | 8.37 | 37.2 | 74.8 | 87.3 | 93.6 | 68.4 | 81.2 | 48.5 | 88.5 | 13.6 | 54.6 | 40.6 | 75.1 | 9.84 | 59.1 | 11.8 | 61.9 | -0.48 |
| COc1cc(Nc2nccc(Nc3ccc4c(C)n[nH]c4c3)n2)cc(OC)c1OC | 9.2 | 0.39 | -0.68 | 0.71 | 3.05 | 0.73 | 3.22 | 2.32 | 6.07 | 1.75 | 4.99 | 2.86 | 3.18 | 1.21 | 2.36 | 1.52 | 3.31 | 1.62 | 2.36 | 0.25 |
| COC(=O)Nc1nc2ccc(Oc3ccc(NC(=O)Nc4cccc(Cl)c4)cc3)cc2[nH]1 | 1.64 | 0.53 | 1.25 | -0.02 | 0 | -0.3 | -1.22 | 1.4 | 0.48 | 1.02 | -0.43 | 0.18 | 0.01 | 0.3 | -0.49 | -0.37 | 3.51 | -1.9 | -1.67 | 0.01 |
| CCc1nn2ncccc2c1-c1ccnc(NC2CC2)n1 | 2.18 | 1.24 | 0.68 | 2.52 | 6.8 | 3.24 | 10.4 | 2.25 | 9.7 | -0.69 | 2.56 | 5.47 | 17.6 | 0.79 | 6.84 | 0.16 | 10.1 | 0.1 | 3.21 | 0.31 |
| CCN(CC)S(=O)(=O)c1ccc(OC)c(Nc2ncc(-c3ccccc3)o2)c1 | -0.29 | -0.78 | 1.34 | 0.99 | 5.32 | 2.02 | 5.22 | 3.09 | 3.61 | 1.42 | -0.01 | 1.62 | 2.74 | 0.99 | 2.21 | 5.19 | 2.95 | 4.15 | 40.3 | 0.64 |
| Cc1cccc(Nc2ncc(-c3ccccc3)o2)c1 | 3.38 | 2.18 | 2.99 | 3.39 | 5.05 | 4.32 | 8.62 | 1.61 | 9.01 | -0.22 | 4.71 | 1.95 | 5.69 | 1.51 | 7.89 | -1.21 | 11.3 | 1.65 | 4.78 | 1.1 |
